Test results as given in PubChem BioAssay (EPA / NIEHS).
“And” between values parts separate entries of the source, which are not always exact repeats. Identical values can stand only once. Records with an inconclusive call do not appear. The source made the active and inactive calls. The calls were made as follows, unless noted: active = hit-call score of the fitted dose curve at least 0.9, where 1 is the maximum; inconclusive = response in the unintended direction; inactive = score below 0.9.

Experiments:
[1] = target: human Peroxisome Proliferator-activated Receptor alpha (PPARa), PPARA (gene 5465) (UniProt Q07869); test: ATG_PPARa_TRANS: Attagene TRANS-FACTORIAL HepG2 Assay for human Peroxisome Proliferator-activated Receptor alpha (PPARa) (AID 2283001);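 as to AC50: potency for gain of reporter signal over DMSO so agonist or activator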
Outline: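 Reporter transcripts quantified by RT-PCR plus capillary electrophoresis after 24 h treatment, fitted upward relative to DMSO. Cells: human HepG2 transiently carrying multiple GAL4-UAS reporter units driven by NR-Gal4 chimeras.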

[2] = target: human Peroxisome Proliferator-activated Receptor delta (PPARd), PPARD (gene 5467) (UniProt Q03181); test: ATG_PPARd_TRANS: Attagene TRANS-FACTORIAL HepG2 Assay for human Peroxisome Proliferator-activated Receptor delta (PPARd) (AID 2283002)
Outline: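 Transient HepG2 transfection (multiple GAL4-UAS RTUs, chimeric receptor-Gal4); 24 h dosing; total RNA → oligo(dT) RT → PCR → 6-FAM primer extension → HpaI cut → CE. Positive direction vs DMSO.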

[3] = read-out: Intercellular Adhesion Molecule 1 (ICAM1), ICAM1 (gene 3383); test: BSK_3C_ICAM1: BioMAP Diversity Plus: 3C Assay for Intercellular Adhesion Molecule 1 (ICAM1) Biomarker Activity (AID 2283003; active = hit-call score of the fitted dose curve at least 0.9, where 1 is the maximum; inactive = score below 0.9); conditions: primary human endothelial cells (HUVEC); actives raise or lower the signal
Outline: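 ELISA readout of ICAM1 in human umbilical vein endothelial cells in the 3C system, taken 24 h post-dose. Gain or loss of signal versus DMSO was fitted in both directions, with SRB total-protein staining run in parallel.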

[4] = BSK_3C_Proliferation: Cell Proliferation Assessment in the BioMAP Diversity Plus: 3C Assay (AID 2283006; active = hit-call score of the fitted dose curve at least 0.9, where 1 is the maximum; inactive = score below 0.9;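 as to AC50: potency may reflect either rise or fall in cell number versus DMSO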); conditions: primary human endothelial cells (HUVEC)
Outline: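 Proliferation as total protein: sulforhodamine B (0.1%) stain of TCA-fixed subconfluent human umbilical vein endothelial cells, absorbance 560 nm, 48 h after dosing. Activity fitted in both directions against DMSO baseline.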

[5] = target: Peroxisome proliferator-activated receptor gamma (Homo sapiens) (UniProt P37231); test: ATG_PPARg_TRANS: Attagene TRANS-FACTORIAL HepG2 Assay for human Peroxisome Proliferator-activated Receptor-gamma (PPARg) (AID 2283007)
Outline: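 After 24 h of chemical exposure, transfected HepG2 cells carrying PPARγ-Gal4 chimera reporter constructs are lysed for RNA. Reporter transcripts are measured by RT-PCR and capillary electrophoresis with fluorescent labelling, and gain of signal is fitted versus DMSO.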

[6] = target: Nuclear receptor subfamily 1 group I member 2 (Homo sapiens) (UniProt O75469); test: ATG_PXR_TRANS: Attagene TRANS-FACTORIAL HepG2 Assay for human Pregnane X Receptor (PXR) (AID 2283008)
Outline: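 Multiplexed TRANS reporter panel in HepG2; this component tracks PXR-Gal4-driven reporter mRNA after 24 h dosing, measured by RT-PCR with capillary electrophoresis fluorescence, fitted against DMSO.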

[7] = target: human Retinoic Acid Receptor beta (RARb), RARB (gene 5915) (UniProt P10826); test: ATG_RARb_TRANS: Attagene TRANS-FACTORIAL HepG2 Assay for human Retinoic Acid Receptor beta (AID 2283004)
Outline: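 Readout is reporter mRNA induction: RNA reverse-transcribed, PCR-amplified, FAM-labelled, HpaI-cut and resolved by capillary electrophoresis. Transiently transfected HepG2 cells carrying exogenous NR–Gal4 chimeras were dosed for 24 h; activity fitted upward relative to DMSO.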

[8] = target: Retinoic acid receptor alpha (Homo sapiens) (UniProt P10276); test: ATG_RARa_TRANS: Attagene TRANS-FACTORIAL HepG2 Assay for human Retinoic Acid Receptor alpha (RARa) (AID 2283005);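 as to AC50: potency for increased reporter signal meaning RARa activation over DMSO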
Outline: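 Reporter transcripts, measured by RT-PCR with fluorescent labeling and capillary electrophoresis after 24 h dosing, reflect activity of an exogenous human RARa–GAL4 fusion in transiently transfected HepG2. Fitted for increase relative to DMSO.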

[9] = target: human Retinoic Acid Receptor gamma (RARg), RARG (gene 5916) (UniProt P13631); test: ATG_RARg_TRANS: Attagene TRANS-FACTORIAL HepG2 Assay for human Retinoic Acid Receptor gamma (RARg) (AID 2283009)
Outline: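 Transactivation of exogenous RARg-Gal4 fusion measured as reporter transcript induction after 24 h in transfected HepG2 cells. RNA reverse-transcribed, amplified, fluorescently labeled and resolved by capillary electrophoresis; increase relative to DMSO.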

[10] = target: human RAR-related Orphan Receptor beta (RORb), RORB (gene 6096) (UniProt Q92753); test: ATG_RORb_TRANS: Attagene TRANS-FACTORIAL HepG2 Assay for human RAR-related Orphan Receptor beta (RORb) (AID 2283010)
Outline: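 Read-out is reporter mRNA induction, quantified by RT-PCR with fluorescent capillary electrophoresis, 24 h post-dose in transiently transfected HepG2 expressing exogenous NR-Gal4 chimera. Activity fitted upward versus DMSO.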

Measured: AC50

Nuclear receptor subfamily 1 group I member 2 (Homo sapiens), sequence (O75469 whole entry, looked up, the tested form may be a part): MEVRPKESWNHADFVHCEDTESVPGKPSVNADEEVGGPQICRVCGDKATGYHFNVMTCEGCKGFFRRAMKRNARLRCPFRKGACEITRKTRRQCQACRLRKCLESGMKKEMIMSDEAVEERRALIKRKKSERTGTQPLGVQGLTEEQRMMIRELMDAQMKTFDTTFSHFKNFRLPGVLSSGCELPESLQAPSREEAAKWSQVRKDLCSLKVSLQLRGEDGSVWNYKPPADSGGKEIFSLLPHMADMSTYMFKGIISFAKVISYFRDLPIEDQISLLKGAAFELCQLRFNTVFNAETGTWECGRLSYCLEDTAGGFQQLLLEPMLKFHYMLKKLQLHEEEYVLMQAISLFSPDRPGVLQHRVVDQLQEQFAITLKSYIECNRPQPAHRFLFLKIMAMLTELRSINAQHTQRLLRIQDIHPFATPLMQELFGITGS
human Retinoic Acid Receptor gamma (RARg), RARG (gene 5916), sequence (P13631 whole entry, looked up, the tested form may be a part): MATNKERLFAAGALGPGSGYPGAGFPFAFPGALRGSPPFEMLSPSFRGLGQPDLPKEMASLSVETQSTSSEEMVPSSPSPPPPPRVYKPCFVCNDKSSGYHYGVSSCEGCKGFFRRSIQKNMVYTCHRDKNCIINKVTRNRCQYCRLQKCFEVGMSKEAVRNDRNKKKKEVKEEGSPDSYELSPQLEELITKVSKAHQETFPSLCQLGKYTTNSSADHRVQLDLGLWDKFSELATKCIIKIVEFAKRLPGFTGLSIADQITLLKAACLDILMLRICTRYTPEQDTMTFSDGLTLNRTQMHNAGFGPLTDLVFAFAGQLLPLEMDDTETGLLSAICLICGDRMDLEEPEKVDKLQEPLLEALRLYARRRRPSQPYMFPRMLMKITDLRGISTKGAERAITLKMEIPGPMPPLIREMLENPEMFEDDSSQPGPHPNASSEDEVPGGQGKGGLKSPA
human RAR-related Orphan Receptor beta (RORb), RORB (gene 6096), sequence (Q92753 whole entry, looked up, the tested form may be a part): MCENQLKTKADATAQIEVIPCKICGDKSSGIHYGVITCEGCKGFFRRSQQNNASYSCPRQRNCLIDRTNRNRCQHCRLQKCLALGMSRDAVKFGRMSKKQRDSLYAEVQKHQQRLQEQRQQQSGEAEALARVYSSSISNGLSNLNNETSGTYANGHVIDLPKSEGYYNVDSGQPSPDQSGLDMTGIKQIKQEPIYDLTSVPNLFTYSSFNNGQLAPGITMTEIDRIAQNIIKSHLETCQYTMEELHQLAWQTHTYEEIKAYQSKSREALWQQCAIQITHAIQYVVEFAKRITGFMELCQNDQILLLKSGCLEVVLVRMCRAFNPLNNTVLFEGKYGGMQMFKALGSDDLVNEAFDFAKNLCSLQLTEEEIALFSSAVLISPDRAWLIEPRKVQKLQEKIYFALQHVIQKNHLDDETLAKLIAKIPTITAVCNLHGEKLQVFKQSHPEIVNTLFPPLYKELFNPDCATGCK
human Retinoic Acid Receptor beta (RARb), RARB (gene 5915), sequence (P10826 whole entry, looked up, the tested form may be a part): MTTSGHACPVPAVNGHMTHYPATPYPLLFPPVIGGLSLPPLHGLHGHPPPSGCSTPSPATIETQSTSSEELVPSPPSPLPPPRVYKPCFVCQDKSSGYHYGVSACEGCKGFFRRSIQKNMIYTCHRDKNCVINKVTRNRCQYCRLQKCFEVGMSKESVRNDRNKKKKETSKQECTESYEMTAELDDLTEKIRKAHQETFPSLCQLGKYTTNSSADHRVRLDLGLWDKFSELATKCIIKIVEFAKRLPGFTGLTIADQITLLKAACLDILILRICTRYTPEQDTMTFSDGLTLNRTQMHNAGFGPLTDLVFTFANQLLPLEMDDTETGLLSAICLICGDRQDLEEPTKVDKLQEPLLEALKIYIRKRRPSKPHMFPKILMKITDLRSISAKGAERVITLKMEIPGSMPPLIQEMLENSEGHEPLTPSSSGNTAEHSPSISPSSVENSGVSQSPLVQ
human Peroxisome Proliferator-activated Receptor alpha (PPARa), PPARA (gene 5465), sequence (Q07869 whole entry, looked up, the tested form may be a part): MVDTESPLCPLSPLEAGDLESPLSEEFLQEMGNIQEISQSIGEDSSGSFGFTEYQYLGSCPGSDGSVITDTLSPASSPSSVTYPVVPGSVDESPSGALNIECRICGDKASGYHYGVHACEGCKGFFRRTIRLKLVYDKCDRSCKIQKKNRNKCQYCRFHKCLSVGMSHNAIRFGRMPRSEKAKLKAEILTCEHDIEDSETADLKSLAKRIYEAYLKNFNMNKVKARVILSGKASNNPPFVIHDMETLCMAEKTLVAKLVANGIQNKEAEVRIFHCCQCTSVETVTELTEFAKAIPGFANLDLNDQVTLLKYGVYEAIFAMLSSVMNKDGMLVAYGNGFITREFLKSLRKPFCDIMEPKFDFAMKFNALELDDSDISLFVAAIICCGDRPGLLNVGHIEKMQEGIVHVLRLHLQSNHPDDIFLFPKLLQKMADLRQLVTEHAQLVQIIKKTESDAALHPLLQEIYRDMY
Peroxisome proliferator-activated receptor gamma (Homo sapiens), sequence (P37231 whole entry, looked up, the tested form may be a part): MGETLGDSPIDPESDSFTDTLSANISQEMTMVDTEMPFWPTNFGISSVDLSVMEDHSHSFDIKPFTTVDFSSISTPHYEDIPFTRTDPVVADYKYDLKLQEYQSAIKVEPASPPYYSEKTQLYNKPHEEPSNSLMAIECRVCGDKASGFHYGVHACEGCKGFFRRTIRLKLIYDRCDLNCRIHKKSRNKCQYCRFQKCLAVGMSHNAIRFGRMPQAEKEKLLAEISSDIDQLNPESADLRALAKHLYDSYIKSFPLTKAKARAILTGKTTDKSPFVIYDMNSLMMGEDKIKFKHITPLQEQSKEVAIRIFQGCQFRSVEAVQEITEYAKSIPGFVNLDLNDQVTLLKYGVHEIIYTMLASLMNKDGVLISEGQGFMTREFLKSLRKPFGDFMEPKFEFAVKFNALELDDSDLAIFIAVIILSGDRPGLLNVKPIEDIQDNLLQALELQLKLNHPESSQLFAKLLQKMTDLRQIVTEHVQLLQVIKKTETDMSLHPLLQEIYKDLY
human Peroxisome Proliferator-activated Receptor delta (PPARd), PPARD (gene 5467), sequence (Q03181 whole entry, looked up, the tested form may be a part): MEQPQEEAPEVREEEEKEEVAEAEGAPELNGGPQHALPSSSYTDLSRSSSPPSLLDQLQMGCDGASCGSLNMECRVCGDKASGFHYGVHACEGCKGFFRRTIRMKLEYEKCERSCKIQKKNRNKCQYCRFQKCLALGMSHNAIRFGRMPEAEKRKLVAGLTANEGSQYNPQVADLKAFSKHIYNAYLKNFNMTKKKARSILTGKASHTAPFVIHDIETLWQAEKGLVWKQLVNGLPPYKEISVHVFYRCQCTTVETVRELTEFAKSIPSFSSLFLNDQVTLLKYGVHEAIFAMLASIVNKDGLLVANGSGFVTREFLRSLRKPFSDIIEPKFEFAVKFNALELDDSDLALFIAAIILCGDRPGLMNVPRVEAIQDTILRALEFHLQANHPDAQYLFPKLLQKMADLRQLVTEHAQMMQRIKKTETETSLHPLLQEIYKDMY
Retinoic acid receptor alpha (Homo sapiens), sequence (P10276 whole entry, looked up, the tested form may be a part): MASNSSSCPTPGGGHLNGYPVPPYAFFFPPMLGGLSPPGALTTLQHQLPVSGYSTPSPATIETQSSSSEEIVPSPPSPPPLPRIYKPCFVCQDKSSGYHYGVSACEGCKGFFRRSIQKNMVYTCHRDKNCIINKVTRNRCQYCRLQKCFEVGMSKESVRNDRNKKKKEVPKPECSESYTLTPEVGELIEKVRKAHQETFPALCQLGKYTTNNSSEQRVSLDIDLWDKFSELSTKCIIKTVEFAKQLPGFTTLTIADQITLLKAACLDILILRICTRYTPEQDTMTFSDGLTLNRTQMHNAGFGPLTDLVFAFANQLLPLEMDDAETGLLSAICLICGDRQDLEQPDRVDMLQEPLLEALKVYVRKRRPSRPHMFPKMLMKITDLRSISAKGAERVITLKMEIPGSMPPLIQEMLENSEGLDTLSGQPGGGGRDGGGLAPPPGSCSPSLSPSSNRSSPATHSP

Cc1cn([C@H]2C[C@H](N=[N+]=[N-])[C@@H](CO)O2)c(=O)[nH]c1=O
inactive: [1] | [2] | [3] | [4] | [5] | [6]

CCCCCCCCOc1ccc(C(=O)c2ccccc2)c(O)c1
active: [4] 30.1 µM
inactive: all other assays above

CN1C(=O)CC[C@H]1c1cccnc1
inactive: [1] | [3] | [4] | [5] | [6]

CC(C)(C)c1csc(-c2cc3cc(OCc4ccccc4CC(=O)O)ccc3o2)n1
inactive: [1] | [2] | [3] | [6]
active: [4] 18.1 µM | [5] 1.51 µM

O=c1ccc2ccccc2o1
inactive: [3] | [8] | [4]

O=C1c2ccccc2C(=O)N1CCc1noc(-c2ccc(CN3CCCCCC3)s2)n1
active: [6] 2720 nM
inactive: [2] | [3] | [4] | [5]

CC[C@H](NC(=O)c1cc(F)ccc1NS(=O)(=O)c1cccc2cccnc12)c1ccccc1
inactive: [2] | [3] | [7] | [4]
active: [5] 13.1 µM | [6] 12.4 nM

CCCC(=O)OCCC(C)C
inactive: [3] | [7] | [8] | [4] | [9]

CCO[Si](CCCNC(N)=O)(OCC)OCC
inactive: [3] | [8] | [4] | [9]

CN(C)c1ccc(C(=C2C=CC(=[N+](C)C)C=C2)c2ccc(N(C)C)cc2)cc1
inactive: [2] | [7]
active: [3] 10.3 µM | [4] 2.42 µM | [5] 16.8 µM

CCN(Cc1cccc(S(=O)(=O)O)c1)c1ccc(C(=C2C=CC(=[N+](CC)Cc3cccc(S(=O)(=O)O)c3)C=C2)c2ccccc2S(=O)(=O)[O-])cc1
inactive: [2] | [3] | [4] | [5] | [6] | [10]

Cc1ccc2oc(CN(Cc3ccccc3)C(=O)Nc3c(F)cc(F)cc3F)c(-c3ccc(Cl)cc3)c2c1
inactive: [3] | [8] | [5]
active: [4] 7.43 µM | [6] 1240 nM

CC[C@@H]1C[C@H](N(Cc2cc(C(F)(F)F)cc(C(F)(F)F)c2)C(C)=O)c2cc(C(F)(F)F)ccc2N1C(=O)OC(C)C
active: [8] 1.1 µM | [6] 118 nM
not listed: [1] | [10]
inactive: all other assays above

O=C1O[C@H]([C@@H](O)CO)C(O)=C1O
inactive: [2] | [3] | [4] | [5]

C[C@]12CC[C@@H]3c4ccc(O)cc4CC[C@H]3[C@@H]1CC[C@H]2O
active: [4] 9.12 µM | [6] 4.02 µM [middle of 4 runs]
not listed: [1]
inactive: all other assays above

CO[C@H]1/C=C/O[C@@]2(C)Oc3c(C)c(O)c4c(O)c(c(/C=N/N5CCN(C)CC5)c(O)c4c3C2=O)NC(=O)/C(C)=C\C=C\[C@H](C)[C@H](O)[C@@H](C)[C@@H](O)[C@@H](C)[C@H](OC(C)=O)[C@@H]1C
inactive: [2] | [3] | [7] | [8] | [4] | [5]

O=C(O)Cn1c(=O)n(Cc2ccc(Br)cc2F)c(=O)c2ccc(Cl)cc21
active: [5] 6.18 µM | [6] 11000 nM
inactive: [1] | [3] | [4] | [9]

C[C@]12CC[C@@H]3c4ccc(O)cc4CC[C@H]3[C@@H]1CCC2=O
inactive: [1] | [3] | [10]
active: [4] 20.7 µM

CC/C(=C(/CC)c1ccc(O)cc1)c1ccc(O)cc1
active: [3] 32.8 µM | [4] 20 µM
inactive: [7] | [9] | [10]

CCN(CC)C(=O)c1cc(S(=O)(=O)Cc2ccccc2)c(N2CCC(c3ccccc3)CC2)cc1N(CC)CCN(C)C
active: [3] 28.7 µM | [4] 6.12 µM | [6] 91 nM
inactive: [8] | [9]

Oc1ccc2ccccc2c1
active: [4] 10.7 µM
inactive: [1] | [3] | [5] | [6] | [10]

Cc1oc2c(NC(=O)c3c(Cl)cccc3Cl)cccc2c1C(C)(C)O
active: [4] 21.4 µM | [5] 3.28 µM | [6] 204 nM
not listed: [1] | [10]
inactive: all other assays above

Cc1cc(F)ccc1-c1cc(N2CC[C@@H](O)[C@H]2CO)ncc1N(C)C(=O)C(C)(C)c1cc(C(F)(F)F)cc(C(F)(F)F)c1
inactive: [2] | [5]
active: [3] 12.8 µM | [4] 5.65 µM | [6] 1140 nM

O=C(O)c1ccccc1-n1cc(C(=O)O)c(=O)c2cc(Nc3c(F)cc(F)cc3Cl)c(Cl)cc21
not listed: [1] | [5]
inactive: all other assays above

CC(=O)N1CCN(c2ccc(OC[C@H]3CO[C@](Cn4ccnc4)(c4ccc(Cl)cc4Cl)O3)cc2)CC1
inactive: [3] | [5] | [6]
active: [4] 23.8 µM

COc1cccc([C@H](O)C2CCN(CCc3ccc(F)cc3)CC2)c1OC
inactive: [2] | [3] | [4] | [6] | [9]

O=C(OCCCCCCOC(=O)c1ccccc1)c1ccccc1
inactive: [2] | [3] | [7] | [6] | [9]
active: [4] 20.7 µM

CCCCCCCCCC(=O)O
inactive: [3] | [4] | [6] | [9] | [10]
active: [1] 29.1 µM | [5] 29.2 µM and 12.3 µM

Cc1cc2c(cc1C(F)(F)F)N(C(=O)Nc1ccc(Oc3cccnc3C)nc1)CC2
active: [4] 9.22 µM
not listed: [1] | [8] | [10]
inactive: all other assays above

Clc1ccccc1C(c1ccccc1)(c1ccccc1)n1ccnc1
active: [3] 31.5 µM | [4] 13.7 µM | [6] 240 nM

CCCCCCCC[Si](OCC)(OCC)OCC
active: [4] 18.4 µM
not listed: [1] | [6]
inactive: all other assays above

O=C=NCCCCCCN=C=O
inactive: [2] | [3] | [4] | [5] | [6] | [10]

c1ccc2n[nH]nc2c1
not listed: [1] | [7] | [9]
inactive: all other assays above

CN1C(=O)N(c2ccccc2Br)Cc2cnc(Nc3ccc4c(c3)OCC(CO)O4)nc21 (stereo not given)
active: [3] 28.1 µM | [4] 2.28 µM
inactive: [5] | [6]

OCCO
not listed: [1] | [5]
inactive: all other assays above

CCN(Cc1cccnc1)C(=O)c1cccc(Cl)c1[C@]1(C)C(=O)N(Cc2ccc(OC)cc2OC)c2ccc(Cl)cc21
inactive: [2] | [3] | [5] | [9]
active: [4] 5.12 µM | [6] 26.2 nM

CCCCCCCCN(C)CCCCCCCC
not listed: [1] | [5] | [8]
inactive: all other assays above

CC1(C)NC(=O)N(c2ccc([N+](=O)[O-])c(C(F)(F)F)c2)C1=O
inactive: [1] | [3] | [4] | [5] | [9]

CCOC(=O)O[C@H](C)OC(=O)c1ccc2c(c1)cc(C(=O)NC1CCN(C(C)C)CC1)n2Cc1cc(-c2ccc(Cl)s2)on1
active: [3] 8.99 µM | [4] 1.77 µM
inactive: [1] | [5] | [6]

CC(C)(c1cc(Br)c(O)c(Br)c1)c1cc(Br)c(O)c(Br)c1
active: [3] 36 µM | [4] 28 µM | [6] 6.78 µM and 10.5 µM
inactive: [7] | [8] | [9]

NC(=O)c1nc(-c2cccc(-c3cc(F)ccc3OCC(F)(F)C(F)(F)F)c2)n[nH]1
active: [4] 32.4 µM | [5] 13 µM | [6] 8710 nM
inactive: [2]
